IL-1B inflam inh: qHTS for Inhibitors of Inflammasome Signaling: IL-1-beta AlphaLISA Primary Screen; AID 743279, 2014; activity change, % at 57.5 µM; THP-1 LPS/ATP IL-1B secretion, AlphaLISA, 16 h; active compounds read low; actives 4.7% (n = 360,000); in the data active = activity change below about -50%; inconclusive = mostly about -30% to -49%; also: % is scaled to controls: 0 for no effect and ±100 for the full control effect
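Secreted IL-1B measured by AlphaLISA bead assay after 16 h compound exposure of THP-1 cells; compounds (final up to 57.5 uM) added 1 h before LPS (250 ng/mL) and ATP (1.25 mM) stimulation; lower signal means less secretion.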
Chronic BCR inh: qHTS Assay to Find Inhibitors of Chronic Active B-Cell Receptor Signaling | Potency, µM (highest dose often 46.1 µM), without a hit: at the highest dose activity change, negative = inhibition, usual class: inhibitors | actives 0.05% (n = 340,000) | ABC-DLBCL IkBa-CBG/CBR reporter, luminescence ratio, 4 h; active = well fitted inhibition curve with a large enough effect in the signal ratio, with a control signal flat, not every such curve was filed as active; inconclusive = small, poorly fitted or top-dose-only effect, or effect the other way, or a change in a side signal; the % refers to the signal ratio;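 also: potency is read from the fitted curve at half-maximal effect; plate controls were basal doxycycline-induced cells for no effect and cells given 10 µM MG132 for full effect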
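Cell line TMD8 (human ABC DLBCL), stably expressing tet-inducible CBG68-IkBa fusion and CBR; IMDM/0.5% FBS; cpd up to 46 uM; dox induction, 4 h, 37C/5% CO2; dual luminescence; green/red ratio; MG132 control.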
TDP1 cell noCPT: qHTS for Inhibitors of human tyrosyl-DNA phosphodiesterase 1 (TDP1): qHTS in cells in absence of CPT; DT40 Tdp1-/- hTDP1 cells, no CPT, ATP luminescence, 48 h; Potency, µM (doses to about 46.2 µM), for inactives: at the highest dose activity change, negative = growth inhibition, hits mostly inhibitors; actives 15% (n = 420,000); also: potency is read from the fitted curve at half-maximal effect; % is scaled to controls: 0 for no effect and ±100 for the full control effect; nearly all actives have a fitted effect of over 55% in size
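Luminescent ATP content (CellTiter-Glo) served as the growth readout. Knockout chicken DT40 cells expressing human TDP1 were exposed to compounds without camptothecin for a minimum 48 hr at 37 °C.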
TDP1 cell CPT: qHTS for Inhibitors of human tyrosyl-DNA phosphodiesterase 1 (TDP1): qHTS in cells in presence of CPT | AID 686979, 2013 | actives 12% (n = 420,000) | Potency, µM (top dose mostly 46.2 µM), for inactives: top-dose activity change, negative = growth inhibition, usual class: inhibitors | chicken DT40 Tdp1-/-;hTDP1 cells + 20 nM CPT, ATP luminescence, 48 h; also: potency is read from the fitted curve at half-maximal effect; % is scaled to controls: 0 for no effect and ±100 for the full control effect; nearly all actives have a fitted effect of over 55% in size
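Chicken DT40 Tdp1-/- cells complemented with human TDP1, 400 cells/well, exposed to compounds plus 20 nM camptothecin for at least 48 h at 37 C; viability read as ATP content by CellTiter-Glo luminescence.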
SW480 rereplic: A quantitative high throughput screen for small molecules that induce DNA re-replication in SW480 colon adenocarcinoma cells. SW480 DNA re-replication, Hoechst DNA content imaging, 48 h. Potency, µM (doses to about 46.1 µM), without a hit: top-dose re-replication activation, usual class: activators. actives 1.8% (n = 340,000). AID 624297, 2012; also: potency is read from the fitted curve at half-maximal effect; % of control where 0% means no effect; nearly all actives have a fitted effect of over 55% in size
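Hoechst fluorescence of nuclei (405 nm excitation, 500-530 nm emission) measured by plate-scanning imager after 48 hr compound exposure at 37 C; re-replication scored as increased number of nuclei with elevated intensity.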
MCF10A rereplic: A quantitative high throughput screen for small molecules that induce DNA re-replication in MCF 10a normal breast cells; MCF 10A DNA re-replication, Hoechst nuclear intensity, 48 h; Potency, µM (highest dose often 46.1 µM), for inactives: at the top dose activity, positive = re-replication, most hits filed as activators; actives 2.9% (n = 350,000); also: potency is read from the fitted curve at half-maximal effect; % of control where 0% means no effect; nearly all actives have a fitted effect of over 50% in size
Active calls of the source: *; ? = inconclusive; / = no result shown. Shown are actives, neighbours in structure and some others; about 19% of the full set was active somewhere. Unless noted, calls follow the shape of the dose curve; as a rule, active = well fitted curve in the direction sought with a large enough effect; inconclusive = small, poorly fitted or top-dose-only effect, or another doubt; inactive = no such curve, though single readings can be large; an effect the other way counts as inactive or inconclusive.

SMILES	IL-1B inflam inh	Chronic BCR inh	TDP1 cell noCPT	TDP1 cell CPT	SW480 rereplic	MCF10A rereplic
COCc1ccc(C(=O)N2CCC(CCC(=O)Nc3cccc(C)c3)CC2)s1	24.7	-6.7%	0.2%	-3.6%	-9.6%	-2.5%
CCOc1ccc(C2C(=O)N(C3CCCCC3)CC(=O)N2C2CCCC2)cc1OC (configuration not stated)	/	-1.8%	?	?	/	/
CCOc1ccccc1OCCCC(=O)Nc1sccc1C(N)=O	27.8	?	16.4µM*	?	0.1%	?
O=[N+]([O-])c1cc(S(=O)(=O)C(F)(F)F)ccc1NCC1CCCO1 (configuration not stated)	2.2	16.2%	-19.4%	-15.0%	-1.2%	6.3%
Cc1ccc(C(=O)NC(=S)Nc2ccc(CN3CCCCC3)cc2)c(C)c1	-53.3*	1.4%	?	-27.0%	?	5.1%
O=C(CN1CCN(Cc2ccc(F)cc2)C1=O)NCc1ccccc1	/	/	4.4%	-6.7%	/	/
O=C(C[n+]1cc(-c2ccc(F)cc2)n2c1CCC2)OCc1ccccc1	22.1	-0.1%	0.4%	-10.0%	-5.6%	0.2%
COc1ccccc1Cc1c(-c2ccccc2)nc2c(C)cc(Br)cn12	11.4	/	16.4µM*	16.4µM*	/	/
CC[C@]12C(=O)N(C)C[C@H]([C@@H]3C(=O)N(C)C(=O)[C@@H]31)N2C(=O)c1ccc(C(C)(C)C)cc1	-11.5	/	-9.5%	-18.9%	-7.4%	10.2%
CCn1c(COc2cccc(C)c2)nnc1SCC(=O)N1CCCC1	-15.6	2.9%	-11.4%	-19.1%	-3.7%	-3.9%
N#C/C(=C(/O)C(Cl)(Cl)Cl)c1nc2ccccc2[nH]1	-6.9	?	9.2µM*	8.2µM*	14.4%	3.2%
CN(C(=O)CSc1nc2ccccc2[nH]1)c1ccc(F)cc1	/	/	-15.8%	-14.3%	/	/
Cc1nc(N2CCN(S(=O)(=O)c3cccs3)CC2)c2c(-c3ccccc3)c(C)sc2n1	26.6	/	13µM*	?	/	/
CCC(=O)Nc1ccc(NC(=S)NC(=O)/C=C/c2ccccc2)cc1	?	-1.2%	7.31µM*	?	12.5%	11.4%
COc1ccc(N2CCN(C(=O)c3cn(CC(C)C)c(=O)c4c3c3ccccc3n4C)CC2)cc1	/	/	23.1µM*	?	/	/
CCCCNC(=O)c1ccc2c(c1)N=C(CC)c1ccccc1S2	/	/	4.61µM*	4.11µM*	/	/
Cc1cc(C)nc(Sc2nc(Nc3ccccc3)nc(Sc3nc(C)cc(C)n3)n2)n1	-53.7*	-0.1%	29.1µM*	-25.5%	?	?
CCCNC(=O)C1(C)CCCN(Cc2cccn2C)C1 (configuration not stated)	-11.3	/	0.8%	-29.7%	/	/
CCCC(=O)NCC(c1ccc2c(c1)OCO2)N1CCOCC1 (configuration not stated)	/	/	0.0%	1.3%	/	/
O=C(c1ccco1)N1CCN(CCOCCOc2cccc3ccccc23)CC1	7.0	-8.1%	?	?	2.2%	7.2%
O=C(NCC(c1ccco1)N1CCc2ccccc2C1)c1ccc(Cl)c([N+](=O)[O-])c1 (configuration not stated)	-82.6*	?	?	?	0.6%	?
Nc1ncnc2c1ncn2[C@@H]1O[C@H](CNS(=O)(=O)c2cc(S(=O)(=O)c3ccccc3)cs2)[C@@H](O)[C@H]1O	-3.5	-0.3%	0.2%	4.6%	-3.9%	?

Bioassay records: PubChem, National Center for Advancing Translational Sciences (NCATS)
